Source: PubChem BioAssay (NCATS)
Inconclusive results are not listed. The source made the active and inactive calls. The call rests on the fitted dose curve; in most records, active means well fitted curve in the direction sought with a large enough effect; inconclusive means small, poorly fitted or top-dose-only effect, or another doubt; inactive means no such curve, though single readings can be large or run the other way.

biological target: Metallo-beta-lactamase type 2 (Klebsiella pneumoniae) (UniProt C7C422); assay: qHTS to identify inhibitors of the New Delhi Metallo-beta-lactamase (NDM): assay validation screen against the NCATS LOPAC Collection (AID 1794843); details: NDM-1 enzyme, nitrocefin hydrolysis, absorbance 485 nm; series mostly up to 38.4 µM;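 further: nitrocefin turnover by NDM-1 measured as 485 nm absorbance at plateau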
Summary of the method: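 Enzyme 2 nM final, 50 mM HEPES pH 7.0, 1 uM ZnSO4, 0.01% Tween20; cpds in DMSO, preincub w/ enzyme; + nitrocefin (50 uM stock); A485 at plateau; no-enzyme column as blank.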

Sequence of Metallo-beta-lactamase type 2 (Klebsiella pneumoniae) (C7C422 whole entry, looked up): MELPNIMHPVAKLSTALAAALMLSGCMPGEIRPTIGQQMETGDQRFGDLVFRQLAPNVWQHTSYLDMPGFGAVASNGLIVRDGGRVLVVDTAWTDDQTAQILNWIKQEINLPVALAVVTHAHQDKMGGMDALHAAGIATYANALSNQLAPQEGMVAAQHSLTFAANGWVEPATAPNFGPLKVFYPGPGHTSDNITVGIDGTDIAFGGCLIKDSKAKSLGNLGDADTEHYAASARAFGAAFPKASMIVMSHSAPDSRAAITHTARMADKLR

SMILES	outcome
O=c1c(O)c(-c2ccc(O)cc2O)oc2cc(O)cc(O)c12	inactive
Nc1nc(OCc2ccccc2)c2[nH]cnc2n1	inactive
O=C(CCc1ccc(O)cc1)c1c(O)cc(O)cc1O	inactive
CC1(C)C(=O)N(CCN2CCC(C(=O)c3ccc(F)cc3)CC2)c2ccccc21	inactive
O=C(O)c1cccnc1Nc1cccc(C(F)(F)F)c1	inactive
O=C1c2c(O)cc(O)cc2OC(c2ccc(O)c(O)c2)C1O (centres undefined)	inactive
O=C1c2ccccc2-c2n[nH]c3cccc1c23	inactive
COc1ccccc1N1CCN(CCN(C(=O)C2CCCCC2)c2ccccn2)CC1	inactive
Oc1ccc(-c2nc(-c3ccc(F)cc3)c(-c3ccncc3)[nH]2)cc1	inactive
NCCCCNCCCN	inactive
C[C@@H](N)C1CCC(C(=O)Nc2ccncc2)CC1 (some centres undefined)	inactive
O=c1c(O)c(-c2cc(O)c(O)c(O)c2)oc2cc(O)cc(O)c12	inactive
Cc1cccc(-c2[nH]ncc2-c2ccc3ncccc3n2)n1	inactive
CCOC(=O)C1=C(O)C(=O)N(Cc2ccccc2)C1	inactive
O=c1cc(N2CCOCC2)oc2c(-c3ccccc3)cccc12	inactive
CN(C)C(=O)[C@H](O)[C@H](Cc1ccccc1)NC(=O)c1cc2cc(Cl)ccc2[nH]1	inactive
CC(=O)N1CCN(c2ccc(OC[C@H]3CO[C@](Cn4ccnc4)(c4ccc(Cl)cc4Cl)O3)cc2)CC1	inactive
COc1cc2c(cc1OC)C1CC(=O)C(CC(C)C)CN1CC2 (centres undefined)	inactive
CC1(C)NC(=O)N(c2ccc([N+](=O)[O-])c(C(F)(F)F)c2)C1=O	inactive
